Screening results as filed in PubChem.
Hits are enriched below; roughly 4.6% of the tested compounds scored in any of these assays.
GAA850 FXN act = increases GAA850 frataxin promoter reporter activity. HEK293 lucGAA850 FXN promoter luciferase reporter, 24 h; percent of 10 µM SAHA response. activation, % at 6 µM. 360,000 tested, 0.56% active. AID 540364;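 active means activation above the average of all compounds screened plus 3 SD, cutoff fixed separately per campaign, cut at about 7.5% in these data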
HSF1 activator = increases HSF-1 driven luciferase reporter signal; NIH3T3-HGL HSF-1 luciferase reporter, MG132, 8 h; 100% = twice DMSO control signal; activation, % at 9 µM; 300,000 tested, 1.7% active; AID 504408;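 active means mean replicate activation of at least 50% with a set share of replicates each reaching 50%; inconclusive means only one of those two conditions met; inactive means mean below 50% and too few replicates reaching it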
HSF1 inhib = HSF1 inhibition. activity change, negative = inhibition, % at 7.5 µM (by protocol). NIH3T3-HGL HSE-luciferase, MG132-induced, luminescence 8 h; active compounds read low. 300,000 tested, 0.77% active;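 active means more than half of replicate wells show activity change below -50%, luminescence cut by over half; inconclusive means some wells, but at most half, below -50%; inactive means no replicate well below -50%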;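 further: luciferase reports HSF-1 transcriptional activity via heat shock element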
AHR activator = human AHR activation; P35869; AHR-responsive luciferase reporter cells, luminescence; activation, % at 5 µM; 320,000 tested, 2.5% active; AID 2796; in the data active means activation above about 47%
Target sequence (P35869 whole entry, looked up): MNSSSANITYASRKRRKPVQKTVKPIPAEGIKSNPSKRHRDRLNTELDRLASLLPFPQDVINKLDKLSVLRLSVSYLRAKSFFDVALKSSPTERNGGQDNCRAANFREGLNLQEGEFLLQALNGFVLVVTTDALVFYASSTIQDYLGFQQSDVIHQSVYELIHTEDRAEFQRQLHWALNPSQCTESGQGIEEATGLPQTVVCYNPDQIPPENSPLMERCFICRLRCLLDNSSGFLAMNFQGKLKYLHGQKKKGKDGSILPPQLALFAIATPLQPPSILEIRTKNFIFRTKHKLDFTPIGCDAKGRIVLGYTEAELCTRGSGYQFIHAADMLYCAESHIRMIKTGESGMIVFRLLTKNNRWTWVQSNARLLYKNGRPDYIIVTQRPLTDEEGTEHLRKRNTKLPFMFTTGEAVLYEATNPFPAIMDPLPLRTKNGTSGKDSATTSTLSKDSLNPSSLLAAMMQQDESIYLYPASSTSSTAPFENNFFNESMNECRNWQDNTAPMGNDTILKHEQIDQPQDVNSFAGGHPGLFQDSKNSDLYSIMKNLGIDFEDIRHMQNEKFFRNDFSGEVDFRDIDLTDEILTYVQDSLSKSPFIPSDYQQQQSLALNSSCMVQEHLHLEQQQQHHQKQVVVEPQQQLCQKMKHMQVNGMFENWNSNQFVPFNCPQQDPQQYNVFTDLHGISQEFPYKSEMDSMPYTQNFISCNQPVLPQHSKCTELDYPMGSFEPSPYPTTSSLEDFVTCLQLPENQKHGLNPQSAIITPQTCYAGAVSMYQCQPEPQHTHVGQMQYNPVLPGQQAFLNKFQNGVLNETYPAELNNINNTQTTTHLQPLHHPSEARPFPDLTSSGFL
AHR act confirm = confirmation of human aryl hydrocarbon receptor activators | AID 2845 | activation, % at 9 µM | human cells, AHR-responsive luciferase reporter, luminescence | 2,300 tested, 87% active | shares compounds with AHR activator; in the data active means activation above about 49%;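 further: HepG2 hepatoma cells carrying a DRE-driven firefly luciferase reporter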
PXR act counter = activates human PXR in AHR activator counter-screen; 2,300 tested, 88% active; shares compounds with AHR activator; cell-based PXR reporter, luciferase luminescence; activation, % at 11.6 µM; in the data active means activation above about 11%;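 further: human hepatoma DPX-2 cells expressing full-length human PXR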
Each line names hits and unclear results; the compound was inactive in the other large screens (follow-up assays come after a bar, where shown).

Cc1ccc(NC(=O)c2ccc(Cl)c(NC(=O)c3cccs3)c2)cc1	AHR activator 131.4 | AHR act confirm 72.8 | PXR act counter 40.9
Oc1ccccc1-c1cc(-c2ccccc2)n[nH]1	AHR activator 98 (no result: HSF1 activator, HSF1 inhib) | AHR act confirm 88 | PXR act counter 13
COCCSc1nnc(NC(=O)c2ccc3c(c2)OCO3)s1	AHR activator 99 | AHR act confirm 89 | PXR act counter 27
O=C(O)CCC(=O)NNC(=O)COc1cccc(Cl)c1	none
O=C(CN1CCN(c2ccccc2O)CC1)Nc1ccccc1C(=O)NCCc1ccccc1	AHR activator 91 (no result: HSF1 activator, HSF1 inhib) | AHR act confirm 93 | PXR act counter 85
CCOC(=O)CSc1nnc(CCc2nc3ccccc3[nH]2)n1C	none
CS(=O)(=O)Nc1ccc2[nH]c(=O)[nH]c2c1	none
COC(=O)C1=C(N)OC2=C(C(=O)CC(C)(C)C2)C1c1ccccc1OC (stereo unspecified)	none
O=c1cc(-c2ccccc2)[nH]c2ccccc12	none
Cc1cc(OCc2nc(-c3cccs3)no2)cc(C)c1Cl	none
COC(=O)Nc1ccc2c(c1)Nc1ccccc1CC2	none
Cc1cc(C(=O)Nc2ccc3c(c2)OCO3)cs1	AHR activator 130 | AHR act confirm 90 | PXR act counter 43
CCOc1ccccc1NC(=O)c1cnc2n(c1=O)CCS2	AHR activator 88.4 | AHR act confirm 64.5 | PXR act counter 55.2
CC(C)Oc1ccc(CNC2CCOC(C)(C)C2)cc1 (stereo unspecified)	none (no result: HSF1 activator, HSF1 inhib)
O=C(Nc1nc(-c2ccc(Cl)cc2)cs1)C1=COCCO1	none
CN(C(=O)c1cc([N+](=O)[O-])ccc1NCc1cccnc1)c1ccccc1	AHR activator 80 | AHR act confirm 72 | PXR act counter 88
O=C(Nc1cccc(F)c1)c1c(F)c(F)c(F)c(F)c1F	AHR activator 95 | AHR act confirm 72 | PXR act counter 30
CC(=O)c1c(C)[nH]c(C(=O)Nc2ccc(C)c(C)c2)c1C	none
CCC1CCCN1Cn1cnc2c([nH]c3ccccc32)c1=O (stereo unspecified)	AHR activator 84 | AHR act confirm 78 | PXR act counter 54
Cc1cccc(NC(=S)NNC(=O)c2ccccc2OC(F)F)c1	AHR activator 116 | AHR act confirm 121 | PXR act counter 34
COc1cccc(-c2c(NC(=O)c3ccco3)oc3ccc(Cl)cc3c2=O)c1	AHR activator 104 | AHR act confirm 84 | PXR act counter 57
O=C1N/C(=N\N=C\c2ccco2)SC1Cc1ccccc1[N+](=O)[O-] (stereo unspecified)	AHR activator 83 | AHR act confirm 71 | PXR act counter 28
Nc1nc2ccc(C(=O)Nc3ccccc3)cc2s1	AHR activator 100 | AHR act confirm 137 | PXR act counter 48
CCOC(=O)CSc1nc2c(cnn2-c2ccc(Cl)cc2)c(=O)[nH]1	none
CCOc1ccc(S(=O)(=O)N2CCCC(C(=O)NCc3ccco3)C2)cc1 (stereo unspecified)	none
COc1ccc2c(C(=O)CCl)c[nH]c2c1	none
CCOc1ccc(OCC)c(NC(=O)CSc2nnc(C3CC3)n2CC)c1	none
CSc1nc(C)c(C(=O)Nc2ccccc2)c(-c2ccco2)c1C#N	none
CN(C)c1ccc(C=C2SC(=S)N(Cc3ccco3)C2=O)cc1	none (no result: HSF1 activator, HSF1 inhib, AHR activator)
O=C(Nc1ccccc1C(=O)Nc1ccccc1)c1cccs1	AHR activator 91.6 | AHR act confirm 89.2 | PXR act counter 29.5
CN(/N=C/c1cc(Br)cc(Br)c1O)c1ccccc1	none
Fc1cccc2sc(Nc3nc4cc5c(cc4s3)OCO5)nc12	AHR activator 130.1 | AHR act confirm 120.7 | PXR act counter 12.1
Cn1cccc1/C=N/n1c(-c2ccc(C(C)(C)C)cc2)n[nH]c1=S	AHR activator 126 | AHR act confirm 104 | PXR act counter 261
Cc1cccc(N2C(=O)CSC2c2cccnc2)c1 (stereo unspecified)	none
CCc1nnc(NC(=O)CSc2nc3c(c(=O)n2C)SC(C)C3)s1 (stereo unspecified)	none
O=C1CN(C(=O)CNCc2ccccc2Cl)c2ccccc2N1	AHR activator 87.6 | AHR act confirm 61.2 | PXR act counter 38.6
Cn1ccc2cc(NC(=O)Nc3cccnc3)ccc21	AHR activator 89 | AHR act confirm 55 | PXR act counter 21
Nc1c(Cl)cc(-c2csc(NC(CO)c3nc4ccccc4n3CCOCCO)n2)cc1Cl (stereo unspecified)	AHR activator 80.0 | AHR act confirm 90.2 | PXR act counter 104.4
O=C(NCc1ccc(F)cc1)C1CCN(S(=O)(=O)c2ccc3c(c2)OCCCO3)CC1	none
Nc1nc2ccccc2n1/N=C/c1ccc(Br)cc1	AHR activator 88 (no result: HSF1 activator, HSF1 inhib) | AHR act confirm 102 | PXR act counter 19
CN(C)S(=O)(=O)c1ccc(Cl)c(NC(=O)COC(=O)c2cc(-c3ccccc3)nc3ccccc23)c1	none
C=CCn1c(=O)/c(=C2/Sc3cc(OC)ccc3N2C)s/c1=C1\C(=O)N(CC)C(=S)N1C	none (no result: GAA850 FXN act)
O=C(CSc1nnc(CN2CCCCC2)n1-c1ccccc1)c1ccc2c(c1)OCO2	none
CCc1ccc(NC(=O)c2ccc3nc(N)sc3c2)cc1	AHR activator 99 | AHR act confirm 51 | PXR act counter 18
N#C/C(=C1/CCCCCN1)c1nc2ccccc2s1	AHR activator 87 | AHR act confirm 122 | PXR act counter 56
COc1cccc(C=Nc2ccc3c(c2)CCC3)c1O	none
O=[N+]([O-])c1cccc(C(=NCc2ccccc2)NO)c1	none (no result: AHR activator)
CCCCCOC(=O)Nc1ccc(S(=O)(=O)Nn2cnnc2)cc1	none
Cn1nc(-c2ccccc2)c(C(=O)Nc2ccc(Cl)cc2)c1Cl	none
O=C(/C=C/c1ccc(OC2CSC2)cc1)c1ccccc1	none
COc1ccc(NC(=O)c2nc[nH]c2C(=O)NCCCCCNC(=O)OC(C)(C)C)cc1	AHR activator 133 (no result: GAA850 FXN act, HSF1 activator, HSF1 inhib) | AHR act confirm 141 | PXR act counter 30
Cc1cccc(/C=C/c2onc(C)c2S(=O)(=O)N2CCC(C(=O)N3CCC(C)CC3)CC2)c1	none
CNC(=O)c1[nH]cnc1C(=O)Nc1cccc(C)c1	AHR activator 101 (no result: HSF1 activator, HSF1 inhib) | AHR act confirm 133 | PXR act counter 24
O=C(Nc1cccc(F)c1)c1ccc(Br)o1	AHR activator 120 | AHR act confirm 67 | PXR act counter 20
CCOC(=O)C(Oc1ccc2c(-c3ccccc3)cc(=O)oc2c1C)c1ccccc1 (stereo unspecified)	none
O=c1c(Cl)c2oc3ccccc3nc-2c2ccccc12	AHR activator 81.0 | AHR act confirm 122.8 | PXR act counter 15.8
O=C(NC(=S)Nc1ccccc1N1CCCC1)c1ccco1	AHR activator 169 | AHR act confirm 124 | PXR act counter 31
CCOC(=O)c1cc2c(=O)n3ccccc3nc2n(CCCOC)c1=NC(C)=O	none (no result: HSF1 activator, HSF1 inhib)
C[C@@H]1CN([C@H](C)CO)C(=O)CCCn2nncc2CO[C@H]1CN(C)C(=O)Nc1cccc2ccccc12	none (no result: HSF1 activator, HSF1 inhib, AHR activator)
Cc1ccccc1OCC(=O)N/N=C/c1ccccn1	AHR activator 81 | AHR act confirm inactive | PXR act counter inactive
